Common to all, as to details: concentration: 1 μM, replicates: in singlicate; n = 1
The test system of test [1] is FGFR1.
The subject of test [2] is FGFR2.
Test [3] concerns FGFR3.
For test [4], the system named is FGFR4.
The subject of test [5] is FGR.
Test [6] deals with FLT1.
In test [7] the test system is FLT3-autoinhibited.
For test [8], the system named is FLT3.
Test [9] deals with FLT4.
Test [10] has as its system FRK.
For test [11], the system named is FYN.
Test [12] has as its system GAK.
For test [13], the system named is T1, GCN2(Kin.Dom.2,S808G).
T1 construct: gene EIF2AK4

The subject of test [14] is GRK1.
Test [15] concerns T2, GRK2.
T2 construct: gene ADRBK1

Test [16] has as its system T3, GRK3.
T3 construct: gene ADRBK2

The test system of test [17] is GRK4.
Test [18] has as its system GRK7.
For test [19], the system named is GSK3A.
Test [20] has as its system GSK3B.

These results are taken from publication PMC5540273 (PLoS ONE, 2017).
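Also: KINOMEscan kinase panel screen.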

`Cc1ccccc1CC(=O)N1CCc2cc(-c3cn(C)c4ncnc(N)c34)ccc21` [GSK2603346]: the “%Inh” value in test [1] was 0%; in [2], 14%; in test [3] it was 8%; in test [4], 0%; in [5] it was 22%; in test [6], 59%. Besides, the “%Inh” value is on record as 0% in [7]; 51% in test [8]; 29% in test [9]; 2% in test [10]; 32% in [11]; 32% in test [12]. The “%Inh” value was found to be 65% in test [13]; 9% in [14]; 3% in test [15]; 0% in [16]; 0% in test [17]; 0% in [18]. The “%Inh” value in test [19] came to 1%; in [20], 2%.
Turning to `COc1ccc(NC(=O)c2ccoc2)cc1-c1ccc(C(=O)NCC2CC2)cc1` [GW810437], the “%Inh” value in test [1] amounted to 3%; in [2] it was 0%; in test [3], 0%; in test [4], 1%; in test [5], 0%; in [6] it was 0%. In addition, the “%Inh” value in test [7] was 0%; in test [8], 0%; in test [9], 12%; in test [10], 14%; in [11], 0%; in test [12], 0%. For the same compound, the “%Inh” value in [13] is 0%; in test [14], 24%; in test [15], 0%; in test [16], 0%; in [17] it was 0%; in test [18], 0%. Further, the “%Inh” value in test [19] was 0%; in [20], 26%.
On to `Nc1cccc(-c2ccc3c(N)n[nH]c3c2)c1` [GSK2193613], for which the “%Inh” value in test [1] was 74%; in test [2] it was 0%; in test [3] it was 0%; in test [4], 0%; in [5] it was 23%; in test [6] it was 14%. Further, the “%Inh” value came out at 0% in [7]; 14% in test [8]; 0% in [9]; 0% in test [10]; 13% in test [11]; 44% in [12]. Besides, the “%Inh” value in test [13] turned out to be 0%; in test [14], 0%; in [15], 0%; in test [16], 55%; in test [17], 9%; in test [18] it was 0%. Further, the figures for the “%Inh” value in test [19] and in test [20] were 0% and 96.2%, respectively.
On to `Cc1ccc(-c2ccc3occ(-c4ccc(S(C)=O)cc4)c3c2)nn1` (stereo not shown), for which the “%Inh” value amounted to 0% in test [1]; 2% in test [2]; 4% in [3]; 0% in [4]; 15% in test [5]; 0% in test [6]. The “%Inh” value in test [7], in test [8], in test [9], in [10], in test [11] and in [12] was 0% each time. Moreover, the “%Inh” value in [13] was 1%; in test [14] it was 12%; in test [15], 0%; in test [16], 0%; in test [17], 7%; in [18] it was 0%. For the same compound, the “%Inh” value in test [19] came to 3%; in test [20], 0%.
With `Nc1ncnc2scc(-c3ccc(NC(=O)Cc4cc(F)ccc4F)cc3)c12.O=C(O)C(F)(F)F` [SB-731254-M], the “%Inh” value turned out to be 28% in test [1]; 100% in test [2]; 0% in test [3]; 9% in [4]; 23% in test [5]; 90.7% in test [6]. Further, the “%Inh” value is 89% in [7]; 94.1% in [8]; 61% in test [9]; 0% in test [10]; 0% in test [11]; 26% in test [12]. The “%Inh” value in [13] worked out at 19%; in [14] it was 24%; in test [15], 0%; in test [16], 0%; in test [17], 15%; in test [18], 29%. For the same compound, the “%Inh” value came out at 3% in test [19] and 24% in test [20].
Consider `Cc1ccc(NC(=O)c2ccnc(N3CCCCC3)c2)cc1-c1ccc(C(=O)NCC2CC2)cc1` [GW775610], for which the “%Inh” value in [1] amounted to 4%; in test [2] it was 10%; in [3], 2%; in test [4], 0%; in test [5], 0%; in test [6] it was 36%. In addition, the “%Inh” value in test [7] was determined as 6%; in test [8], 72%; in [9], 0%; in [10], 32%; in test [11] it was 2%; in test [12], 0%. Besides, the “%Inh” value in test [13] is listed as 14%; in test [14], 8%; in test [15], 16%; in test [16], 14%; in [17] it was 19%; in [18] it was 0%. Further, the “%Inh” value in test [19] and in test [20] was 0% each time.
For `COc1cc(Nc2nccc(N3CCC(NC(=O)Nc4ccc5c(c4)OCO5)C3)n2)cc(OC)c1OC` (stereo not shown) [GSK1379766], the “%Inh” value in test [1] stood at 0%; in test [2] it was 0%; in [3], 0%; in test [4] it was 0%; in test [5], 4%; in [6], 26%. Moreover, the “%Inh” value was 8% in test [7]; 65% in test [8]; 16% in test [9]; 0% in [10]; 36% in [11]; 21% in test [12]. For the same compound, the “%Inh” value came out at 0% in test [13]; 0% in test [14]; 0% in test [15]; 8% in [16]; 0% in test [17]; 0% in test [18]. Further, the “%Inh” value in test [19] is reported as 0%; in [20], 2%.
As for `COc1cccc2c(-c3ccncc3)c(-c3ccc(F)cc3)nn12` [GW468513], the “%Inh” value in test [1] is given as 11%; in test [2] it was 0%; in test [3], 1%; in [4] it was 0%; in [5], 13%; in [6] it was 29%. Moreover, the “%Inh” value was found to be 0% in [7]; 22% in [8]; 13% in [9]; 5% in test [10]; 27% in test [11]; 83% in test [12]. The “%Inh” value is 18% in test [13]; 0% in test [14]; 0% in test [15]; 38% in test [16]; 0% in [17]; 0% in [18]. Moreover, the “%Inh” value in [19] is 4%; in [20], 3%.
